Screens from PubChem.
GLS inhibitor = glutaminase GLS (human) inhibition. O94925. AID 624170. 410,000 compounds, 0.21% hits. GLS enzymatic activity, qHTS titration. Potency, µM (top dose mostly 45.5 µM), for the others: top-dose activity change, negative = inhibition, hits mostly inhibitors; note: potency is the fitted concentration of half-maximal effect; % is set by controls: 0 for no effect and ±100 for the full control effect
Target sequence (O94925 whole entry, looked up): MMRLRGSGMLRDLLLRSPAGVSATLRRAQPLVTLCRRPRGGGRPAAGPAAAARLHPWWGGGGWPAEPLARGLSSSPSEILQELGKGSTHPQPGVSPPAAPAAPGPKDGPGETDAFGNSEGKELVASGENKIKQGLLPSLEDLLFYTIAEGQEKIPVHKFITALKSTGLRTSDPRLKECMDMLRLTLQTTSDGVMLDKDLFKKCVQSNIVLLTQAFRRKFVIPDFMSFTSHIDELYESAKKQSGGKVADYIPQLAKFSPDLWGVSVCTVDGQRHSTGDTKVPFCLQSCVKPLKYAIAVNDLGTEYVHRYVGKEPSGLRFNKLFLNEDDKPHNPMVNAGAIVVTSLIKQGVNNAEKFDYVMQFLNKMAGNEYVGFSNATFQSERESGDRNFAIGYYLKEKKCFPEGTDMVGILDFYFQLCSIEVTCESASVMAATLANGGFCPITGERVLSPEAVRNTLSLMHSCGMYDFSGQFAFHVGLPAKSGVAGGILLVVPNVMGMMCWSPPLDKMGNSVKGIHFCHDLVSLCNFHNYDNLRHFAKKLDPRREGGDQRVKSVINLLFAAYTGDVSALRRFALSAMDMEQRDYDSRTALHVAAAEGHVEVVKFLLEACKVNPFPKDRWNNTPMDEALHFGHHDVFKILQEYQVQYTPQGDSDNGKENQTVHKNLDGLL
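hKGA in 45 mM KH2PO4 (pH 8.2), 0.02% Tween-20 with compound, then 1mM L-Glutamine (stock as added) plus glutamate oxidase/HRP/Amplex red coupling mix. Fluorescence read initially and after 30 min at RT; signal change reflects glutamate formation.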
GLP1R ag = GLP-1 receptor (human) agonism; P43220; HEK293 GLP-1R CRE-luciferase, luminescence, 4-6 h; cells express a hypersensitive GLP-1R form; Potency, µM (doses to about 45.6 µM), inactives show at the top dose activation, actives largely listed as activators; 380,000 compounds, 0.007% hits; AID 624172; note: potency is the fitted concentration of half-maximal effect; % of control where 0% means no effect
KCNH2 WT inh = inhibitors of human wildtype KCNH2 potassium channel. Q12809. U2OS, BacMam KCNH2, thallium flux FluxOr; active compounds read low. activity change, % at 1.84 µM. 340,000 compounds, 0.37% hits;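 active = maximum activity change below -70%; inconclusive = maximum activity change between -70% and -50%; inactive = maximum activity change above -50%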; note: % is set by controls: 0 for no effect and ±100 for the full control effect
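U2OS cells were transduced with wild-type KCNH2 virus (2.03 x 10^8 / mL) for 4 h at room temperature, then cultured overnight at 37 C. Thallium flux was read with FluxOr dye. Rate constants were normalized to DMSO controls.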
HEK293 tox = cytotoxicity counter-screen for GLP-1 receptor inverse agonists. AID 624418. Potency, µM (top dose mostly 38.3 µM), inactives show at the highest dose activity change, negative = inhibition, most hits filed as inhibitors. HEK293 cAMP-luciferase reporter cells, luminescence, 24 h. 410,000 compounds, 0.13% hits;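 note: loss of luciferase light is scored as toxicity; potency is the fitted concentration of half-maximal effect; % is set by controls: 0 for no effect and ±100 for the full control effect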
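Step one: seed cells (200 cells/uL, DMEM with 10% Nu serum, 1% pen-strep). Step two: 12-hour incubation at 37 deg C. Step three: pin 23 nL compound, incubate 24 hr. Step four: add luciferase reagent, read luminescence 12 min later.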
KCNH2 3.1 block = KCNH2 3.1 (human) potassium channel inhibition; U2OS KCNH2 3.1, thallium flux FluxOr; active compounds read low; activity change, % (tested at about 1.8 µM); 340,000 compounds, 0.95% hits; AID 720553;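 active = maximum activity change below -70%; inconclusive = maximum activity change from -70% to -50%; inactive = maximum activity change above -50%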;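 note: thallium influx rate constant from kinetic fluorescence after stimulation buffer; % is set by controls: 0 for no effect and ±100 for the full control effect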
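FluxOr-based Tl+ influx in U2OS cells transduced with KCNH2 3.1 virus; rate constants normalized to DMSO controls.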
GLP1R inv ag = inverse agonists of human GLP-1 receptor. Potency, µM (doses to about 38.3 µM), for inactives: at the highest dose activity change, negative = inhibition, usual class: inhibitors. 410,000 compounds, 1.6% hits. HEK293 GLP-1R CRE-luciferase, luminescence, 24 h; GLP-1R form is constitutively active. P43220; note: potency is the fitted concentration of half-maximal effect; % is set by controls: 0 for no effect and ±100 for the full control effect; nearly all actives have a fitted effect of over 55% in size
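Inverse agonism was detected as reduced cAMP-driven luciferase luminescence after 24 h compound treatment. The cells were HEK293 clones expressing constitutively active human GLP-1R with the reporter. Reporter-only and GPR119 cell lines served as counterscreen controls.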
An asterisk follows results filed as active. In the library only some 2.8% were active in any assay of this set; here they are far more common. Unless noted, calls come from the whole dose curve; as a rule, active = well fitted curve in the direction sought with a large enough effect; inconclusive = small, poorly fitted or top-dose-only effect, or another doubt; inactive = no such curve, though single readings can be large; an effect the other way counts as inactive or inconclusive.

Results for Oc1ccccc1-c1nc2ccccc2nc1-c1ccccc1 ?
GLS inhibitor: 1.0%; GLP1R ag: 23.9%; KCNH2 WT inh: -5.9; HEK293 tox: -2.6%; KCNH2 3.1 block: -8.9; GLP1R inv ag: 11.2µM*

Results for O=C(Cc1ccccc1)Nc1sc2c(c1C(=O)Nc1ccccc1)CCCCC2 ?
GLS inhibitor: 0.6%; HEK293 tox: -21.7%; GLP1R inv ag: -25.8%

How did COc1ccc(C2CC(=O)c3cc(-c4nc(-c5ccc(C)cc5)cs4)c(=O)[nH]c3C2)cc1 (centres undefined) do in these assays?
GLS inhibitor: -6.7%; HEK293 tox: 23.4%; GLP1R inv ag: 7.4%

What do the screens show for `Clc1ccc2c(c1)c1ccccc1n2CN1CCOCC1`?
GLS inhibitor: 12.7%; GLP1R ag: 2.6%; KCNH2 WT inh: -6.3; HEK293 tox: 6.8%; KCNH2 3.1 block: 0.7; GLP1R inv ag: inconclusive

How did COC(=O)c1sccc1S(=O)(=O)N(CC(=O)Nc1ccccc1C)c1ccc(Cl)cc1 do in these assays?
GLS inhibitor: 1.6%; HEK293 tox: 5.1%; GLP1R inv ag: inconclusive

Results for Cc1cc(N2CCN(C)CC2)ccc1NC(=O)c1ccc(-c2ccc(Cl)cc2)o1 ?
GLS inhibitor: 20.0%; GLP1R ag: 11.7%; KCNH2 WT inh: 6.6; HEK293 tox: inconclusive; KCNH2 3.1 block: -42.7; GLP1R inv ag: 11.2µM*

What do the screens show for `Cc1cc(Cl)ccc1NNC(=O)CCc1ccccc1`?
GLS inhibitor: inconclusive; GLP1R ag: -1.7%; KCNH2 WT inh: 16.8; HEK293 tox: 8.8%; KCNH2 3.1 block: -8.9; GLP1R inv ag: 4.47µM*

Results for CCN(CC)S(=O)(=O)c1ccc2c(c1)N(CC(=O)NCCCN1CCN(c3cc(Cl)ccc3C)CC1)C(=O)CO2 ?
GLS inhibitor: 0.4%; GLP1R ag: 5.5%; HEK293 tox: inconclusive; GLP1R inv ag: 11.2µM*

How did CC(C)NC(=O)CN1C(=O)c2cccnc2Sc2ccccc21 do in these assays?
GLS inhibitor: 13.3%; HEK293 tox: 3.8%; GLP1R inv ag: 0.8%

What do the screens show for `CN1C(=O)C(CC(=O)Nc2ccc(F)cc2)N(Cc2cccs2)C1=S` (centres undefined)?
GLS inhibitor: -19.1%; GLP1R ag: 8.6%; KCNH2 WT inh: -2.9; HEK293 tox: -23.9%; KCNH2 3.1 block: 6.9; GLP1R inv ag: inconclusive

Results for S=C(NNc1cccc(Cl)c1)NC1CCCCC1 ?
GLS inhibitor: inconclusive; GLP1R ag: 9.5%; KCNH2 WT inh: -10.2; HEK293 tox: inconclusive; KCNH2 3.1 block: 6.5; GLP1R inv ag: 10µM*

Results for CCOC(=O)C1(CCOc2ccccc2)CCN(Cc2ccc(OC)cc2)CC1 ?
GLS inhibitor: -0.9%; GLP1R ag: -1.0%; KCNH2 WT inh: -98.3*; HEK293 tox: -13.7%; KCNH2 3.1 block: -120.1*; GLP1R inv ag: 10µM*

How did Cc1ccc(-n2nnnc2/C=C\Nc2cc(C)on2)cc1 do in these assays?
GLS inhibitor: 9.7%; GLP1R ag: -0.5%; KCNH2 WT inh: -8.8; HEK293 tox: -14.8%; KCNH2 3.1 block: -6.9; GLP1R inv ag: -4.1%

Results for Cc1ccccc1-c1nc(C(=O)NCC2CCCO2)cc2c1[nH]c1ccccc12 (centres undefined) ?
GLS inhibitor: 6.4%; GLP1R ag: inconclusive; KCNH2 WT inh: 2.6; HEK293 tox: -18.7%; KCNH2 3.1 block: 0.2; GLP1R inv ag: 10µM*

How did Cc1ccc(S(=O)(=O)Oc2ccc(/C=C3\C(=N)N4N=C(S(C)(=O)=O)SC4=NC3=O)cc2)cc1 do in these assays?
GLS inhibitor: 21.5%; GLP1R ag: -2.5%; KCNH2 WT inh: -4.4; HEK293 tox: 1.0%; KCNH2 3.1 block: -115.3*; GLP1R inv ag: 9.0%

How did Cc1ccccc1CNC(=O)C1=Cc2ccccc2OC1 do in these assays?
GLS inhibitor: 1.4%; HEK293 tox: -9.2%; GLP1R inv ag: -23.0%

What do the screens show for `CCOC(=O)C1(CCCc2ccccc2)CCN(Cc2ccn[nH]2)CC1`?
GLS inhibitor: 1.0%; GLP1R ag: 12.5%; KCNH2 WT inh: 2.7; HEK293 tox: 14.0%; KCNH2 3.1 block: 1.4; GLP1R inv ag: 4.47µM*

Results for CC(=O)Nc1ccc(-c2csc(NC(=O)Cc3cccc(F)c3)n2)cc1 ?
GLS inhibitor: 0.0%; GLP1R ag: 11.3%; KCNH2 WT inh: -3.7; HEK293 tox: 8.2%; KCNH2 3.1 block: 13.3; GLP1R inv ag: 11.2µM*

How did Cc1ccc(-c2ocnc2C(=O)Nc2ccccc2NC(=O)c2ccccn2)cc1 do in these assays?
GLS inhibitor: -4.3%; GLP1R ag: 12.8%; KCNH2 WT inh: -1.9; HEK293 tox: 1.12µM*; KCNH2 3.1 block: -2.6; GLP1R inv ag: inconclusive

How did Cc1ccccc1S(=O)(=O)NC(=O)C1(C)CCN1C(=O)c1cccc2ccccc12 (centres undefined) do in these assays?
GLS inhibitor: 3.3%; GLP1R ag: -5.5%; HEK293 tox: 1.9%; GLP1R inv ag: -11.4%

Results for Cc1cccc(N2C(=O)C3C4C=CC(CC4)C3C2=O)c1 (centres undefined) ?
GLS inhibitor: 1.4%; GLP1R ag: -0.1%; KCNH2 WT inh: -0.7; HEK293 tox: 7.1%; KCNH2 3.1 block: 20.0; GLP1R inv ag: -27.9%

How did CCC(C)NC(=O)CSC1=Nc2ccccc2C2=NC(c3ccccc3)C(=O)N12 (centres undefined) do in these assays?
GLS inhibitor: 12.6µM*; GLP1R ag: 0.9%; KCNH2 WT inh: 1.0; HEK293 tox: -10.7%; KCNH2 3.1 block: 9.3; GLP1R inv ag: 7.6%

What do the screens show for `O=C(Nc1ccccc1)N1N=C(c2cccs2)CC1c1cccs1` (centres undefined)?
GLS inhibitor: 8.1%; GLP1R ag: 1.3%; KCNH2 WT inh: -0.7; HEK293 tox: 8.5%; KCNH2 3.1 block: -19.7; GLP1R inv ag: inconclusive

How did O=C(NNc1cccc(Cl)n1)c1c(Cl)cccc1Cl do in these assays?
GLP1R ag: -1.0%; KCNH2 WT inh: 3.7; HEK293 tox: 12.2%; KCNH2 3.1 block: -1.2; GLP1R inv ag: -0.1%

Results for COc1ccccc1N1CCN(C(=O)c2cccc(S(=O)(=O)Nc3ccccc3F)c2)CC1 ?
GLS inhibitor: 9.3%; GLP1R ag: -1.3%; KCNH2 WT inh: 3.7; HEK293 tox: 8.9%; KCNH2 3.1 block: -12.1; GLP1R inv ag: -16.2%

Results for Cc1cccc(N(CC(=O)N2CCN(c3ccccc3F)CC2)S(C)(=O)=O)c1 ?
GLS inhibitor: 11.1%; GLP1R ag: -0.2%; KCNH2 WT inh: -1.9; HEK293 tox: 7.9%; KCNH2 3.1 block: -84.5*; GLP1R inv ag: -17.2%
